The list is not random: actives were taken first. Their share in the collection is about 0.46%.
S-ASM inh – inhibitors of human secretory acid sphingomyelinase; placental ASM, HMU-PC fluorogenic substrate, 60 min; Potency, µM (highest dose often 57.5 µM), inactives show at the top dose activity change, negative = inhibition, usual class: inhibitors; hit rate 0.006% among 340,000; AID 504937
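Human placenta-derived ASM preincubated with compound 10 min at room temperature, then reacted with 9 uM (final) fluorogenic HMU-PC substrate for 60 min at 37 C. Stop solution raises pH to 10; fluorescence read at Ex 386/Em 447 nm.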
AT treatment – candidate therapy for ataxia-telangiectasia | hit rate 0.19% among 320,000 | Potency, µM (titrated, usually from 57.5 µM), for the others: top-dose activation, usual class: activators | F2112 A-T fibroblasts, KAP-1 phosphorylation AlphaLISA; neocarzinostatin DNA damage 30 min before lysis; also: % of control where 0% means no effect; nearly all actives have a fitted effect of over 45% in size
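hTERT-immortalized A-T patient fibroblasts (F2112), 500 cells/well in OPTI-MEM, 1% FBS, got compounds for 60 min, then NCS for 30 min at 37C. Lysates were then assayed for phospho-KAP-1 by AlphaLISA (anti-pKAP1 donor, anti-KAP1 acceptor beads), 6 hr at 25C.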
Integrin act MD – integrin-mediated muscular dystrophy alleviation activation; alpha7betagal myoblasts, beta-gal FDG fluorescence, 48 h; Potency, µM (doses to about 38.3 µM), inactives show at the top dose activation, most hits filed as activators; hit rate 0.064% among 350,000; AID 624291;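 also: 100% = response of the positive control SU9516; nearly all actives have a fitted effect of over 60% in size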
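alpha7betagal+/- myoblasts (passage 13, 250/well) treated 48 h at 37C with compounds at 1:260 dilution of DMSO stock. Lysed, then beta-galactosidase activity read as FDG fluorescence (ex 480/em 540) after 30 min, with pre-read for autofluorescence.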
GALK inhibitor – blocks human galactokinase activity; P51570; Purified GALK, Kinase-Glo residual ATP luminescence; Potency, µM (series often up to 57.5 µM), without a hit: at the top dose activity change, negative = inhibition, usual class: inhibitors; hit rate 0.007% among 270,000; AID 1868; also: % is scaled to controls: 0 for no effect and ±100 for the full control effect
Target sequence (P51570 whole entry, looked up): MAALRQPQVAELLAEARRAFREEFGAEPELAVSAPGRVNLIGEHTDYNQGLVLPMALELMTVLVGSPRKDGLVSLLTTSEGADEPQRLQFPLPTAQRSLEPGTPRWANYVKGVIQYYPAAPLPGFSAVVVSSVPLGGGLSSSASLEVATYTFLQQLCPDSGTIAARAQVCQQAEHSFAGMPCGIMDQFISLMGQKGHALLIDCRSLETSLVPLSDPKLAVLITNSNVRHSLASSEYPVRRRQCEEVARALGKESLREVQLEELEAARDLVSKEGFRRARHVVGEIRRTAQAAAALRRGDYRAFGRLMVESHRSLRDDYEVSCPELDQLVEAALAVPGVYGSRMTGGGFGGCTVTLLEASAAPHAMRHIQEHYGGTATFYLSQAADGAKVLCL
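Compounds were pin-transferred into ATP buffer (35 uM final), then GALK plus galactose (5 nM, 100 uM final) was added. After 1 h at room temperature, Kinase-Glo Plus was added and luminescence read after 10 min.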
Mito fusion act – inhibitors of mitochondrial division or activators of mitochondrial fusion; S. cerevisiae fusion-defective mutant growth rescue, CellTiterGlo 48 h; Potency, µM (highest dose often 46.1 µM), without a hit: top-dose growth rescue (activation), usual class: activators; hit rate 0.23% among 320,000; also: % of control where 0% means no effect; nearly all actives have a fitted effect of over 45% in size
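Temperature-sensitive fusion-defective S. cerevisiae (e.g. fzo1-1, mgm1-5) were grown with compound in YPEG medium (3% ethanol, 3% glycerol) for 48 hours at 37C. Growth rescue was measured as viability by CellTiterGlo luminescence after 10 minutes at ambient.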
PTAP TSG101 blk – blocks PTAP/TSG101 interaction to inhibit HIV-1 budding | AID 493005 | Potency, µM (top dose mostly 115 µM), for the others: at the highest dose activity change, negative = inhibition, hits mostly inhibitors | 340,000 tested, under 10 active | Fluorescence polarization, FITC-PTAP peptide / Tsg101 binding; active = well fitted inhibition curve with a large enough effect in the main read-out, with a control signal flat, not every such curve was filed as active; inconclusive = small, poorly fitted or top-dose-only effect, or effect the other way, or a change in a side signal; inactive = no such curve, though single readings can be large or run the other way; also: % of control where 0% means no effect
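Steps: Tsg101 binding domain dispensed (10 uM final), compounds pinned in DMSO, FITC-labeled PTAP-motif peptide added (50 nM final); after 20 min binding at room temperature, polarization measured.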
Starred values were filed as active, the others as inactive; i = inactive; ? = inconclusive; nt = not tested or not shown; [ ] = dose if it differs, or a comment. Unless noted, calls follow the shape of the dose curve; as a rule, active = well fitted curve in the direction sought with a large enough effect; inconclusive = small, poorly fitted or top-dose-only effect, or another doubt; inactive = no such curve, though single readings can be large; an effect the other way counts as inactive or inconclusive. Potency is read from the fitted curve at half-maximal effect.

SMILES	S-ASM inh	AT treatment	Integrin act MD	GALK inhibitor	Mito fusion act	PTAP TSG101 blk
O=C(Oc1ccc2c(=O)c(Oc3ccc4ccccc4c3)coc2c1)c1cccnc1	nt	1%	22%	0%	16µM*	0%
c1ccc(-c2ccccc2OCCCN2CCOCC2)cc1	1%	6%	8%	0%	20µM*	0%
O=C(/C=C/c1ccccc1)Nn1c(-c2cccs2)nc2ccccc2c1=O	-7%	4%	8%	0%	?	-7%
CC(C)(C)C(=O)Nc1cc(S(=O)(=O)Nc2ccc(Cl)cc2)ccc1Cl	-8%	4%	?	-2%	18µM*	-5%
Cc1ccc(C(=O)Nc2sc3c(c2C(=O)O)CCCC3)o1	1%	-10%	1%	-8%	-1%	0%
O=C(CCC(=O)N(CC(=O)NC1CCCCC1)c1ccc2c(c1)OCCO2)Nc1ccccn1	nt	9%	nt	10%	22µM*	nt
Cc1ccc(S(=O)(=O)NC(=NC2CCCCC2)c2ccc(Cl)cc2)cc1	-3%	4%	30%	1%	-7%	0%
COc1ccc(NC(=O)CN(Cc2ccco2)Cc2ccco2)cc1S(=O)(=O)N1CCCCC1	-1%	-1%	-17%	nt	7%	3%
CCN(CC(=O)Nc1ccccc1C(F)(F)F)C(=O)c1ccc2c(c1)NC(=O)C(C)S2 (stereo not drawn)	nt	nt	-1%	nt	nt	nt
Cc1ccc(S(=O)(=O)NCC2CCC(C(=O)N3CCN(C)CC3)CC2)cc1 (stereo not drawn)	22%	16%	?	1%	-3%	-3%
COc1ccc(OC)c(NC(=O)NNC(=O)COc2ccc(F)cc2F)c1	2%	0%	-12%	-4%	-1%	-1%
CCN(CC)CCOC(=O)c1ccc(N/C=C(/C#N)c2nc(-c3cc4ccccc4oc3=O)cs2)cc1	-3%	0%	-1%	3%	8.9µM*	2%
O=S(=O)(NCCN1CCCC1)c1ccc(Br)cc1	0%	1%	-4%	-2%	2%	-6%
COCCCn1c(=O)c2sccc2n(Cc2cccc(C)c2)c1=O	-1%	1.6µM*	-37%	4%	12%	-1%
CN=c1scc(-c2ccc(OC)cc2)n1/N=C(\C)c1cccnc1	-3%	-2%	5µM*	11%	1%	2%
CNc1ncnc2ccc(-c3c(C)noc3C)cc12	nt	-8%	nt	nt	-20%	nt
CCN(CC(=O)Nc1ccc(OC)cc1)C(=O)c1ccc(OCc2c(C)noc2C)cc1	-4%	nt	0%	nt	nt	-5%
CC(=O)Nc1ccc(S(=O)(=O)NCC(=O)N2CCN(S(=O)(=O)c3cccs3)CC2)cc1	3%	8%	7%	nt	6%	-3%
Clc1ccc(-c2nnc(-c3ccc(Br)cc3)c(N3CCSCC3)n2)cc1	-11%	2%	15%	-1%	3%	0%
Cc1oc2cc3oc(=O)c(CCC(=O)N4C[C@H]5C[C@@H](C4)c4cccc(=O)n4C5)c(C)c3cc2c1C	49%	-5%	-9%	nt	1%	0%
CCCCNc1c(-c2ccc(SC(C)CC)cc2)nc2ccccn12 (stereo not drawn)	i	22µM*	-42%	nt	-6%	?
Cc1c(C(=O)NC2CCN(Cc3ccccc3)C2)oc2c(Cl)cccc12 (stereo not drawn)	-1%	-3%	-46%	-2%	3.5µM*	4%
NC(=O)[C@@H]1CC2(CC(c3cccc(NC(=O)CC(c4ccccc4)c4ccccc4)c3)=NO2)CN1C(=O)COc1ccc(Cl)cc1 (stereo partly drawn)	-13%	35µM*	-5%	-3%	-1%	-6%
Nc1nc(CSc2nc3ccccc3s2)nc(Nc2ccccc2)n1	nt	13%	nt	-4%	14%	nt
CCOC(=O)C1=C(O)C(=O)NC(c2ccccc2)=C(OC2CCCCC2)C1	3%	0%	-10%	nt	10µM*	0%
SMILES	S-ASM inh	AT treatment	Integrin act MD	GALK inhibitor	Mito fusion act	PTAP TSG101 blk
CCCn1nc(NC(=O)c2ccco2)c2cc3ccc(C)cc3nc21	419%	26%	3%	-8%	4%	0%
Fc1ccc(N2N=C(c3cccs3)CC2c2ccccc2)cc1 (stereo not drawn)	i	22µM*	7%	-1%	1%	5%
CCCC(=O)NCCc1c2n(c3ccc(OC)cc13)CCCc1ccccc1-2	nt	nt	nt	nt	18µM*	nt
O=C(Nc1cc(Sc2ccccn2)cc([N+](=O)[O-])c1)c1cccc(Cl)c1	-15%	nt	-36%	-3%	16µM*	0%
O=C1C=C(c2cccc(Cl)c2O)C[C@@H](c2ccc3c(c2)OCO3)C1	-8%	-5%	3%	nt	11µM*	-1%
Cc1ccnc(NC(=O)c2cccc(NC(=O)c3ccccc3C)c2)c1	-1%	-5%	1%	0%	1%	-2%
CC(C)CCN(C(=O)CNC(=O)c1cccs1)C(C(=O)NC1CCCCC1)c1cccnc1 (stereo not drawn)	6%	18µM*	-35%	-2%	-2%	-9%
CCCCN1C(=O)C(=O)NC[C@@H]1C(C)O (stereo partly drawn)	10%	-18%	-13%	3%	-5%	2%
COc1ccccc1C(=O)NCCOc1ccc(C(C)(C)C)cc1	3%	0%	8.9µM*	-1%	-4%	0%
Oc1ccc(-c2nc3ccc4ccccc4c3c3c2CCC3)cc1O	-22%	7%	-68%	1%	16µM*	-1%

Source: PubChem BioAssay
